Out of some 5,500 compounds screened, about 2,000 (36%) were called active. About 18% were inconclusive and are not listed. The list shows a part of the results. Unmarked numbers belong to inactive results. Cut-off read from the data, not from the text of the source: active = normalized growth mostly below about 0.91 (no sharp cut-off); inconclusive = no clear call, values can overlap the other calls; inactive = mostly above about 0.92.
Assay: chemical genetic growth profiling, strain panel (AID 1159580);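 note: tested at 20 µM; growth read once vehicle control cultures reached saturation at 30 °C; 1 = growth at the plate median or of vehicle wells; lower values mean less growth of the strain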
Conditions: growth OD

CCOP(=S)(OCC)SCn1c(=O)oc2cc(Cl)ccc21
normalized growth (S. cerevisiae deletion strains, locus YJR043C, strain POL32, stronger effect = lower value): 1.01
normalized growth (S. cerevisiae deletion strains, locus YJR075W, strain HOC1, stronger effect = lower value): 0.995
normalized growth (S. cerevisiae deletion strains, locus YKL009W, strain mrt4, stronger effect = lower value): 0.98
normalized growth (S. cerevisiae deletion strains, locus YKL068W, stronger effect = lower value): 1
normalized growth (S. cerevisiae deletion strains, locus YKL085W, strain MDH1 (second series), stronger effect = lower value): 0.989
normalized growth (S. cerevisiae deletion strains, locus YKL085W, strain MDH1, stronger effect = lower value): 0.989
normalized growth (S. cerevisiae deletion strains, locus YKL160W, strain elf1, stronger effect = lower value): 0.968
normalized growth (S. cerevisiae deletion strains, locus YKL190W, strain CNB1, stronger effect = lower value): 1.01
normalized growth (S. cerevisiae deletion strains, locus YKR001C, strain vps1, stronger effect = lower value): 0.982
normalized growth (S. cerevisiae deletion strains, locus YKR026C, strain gcn3, stronger effect = lower value): 0.947
normalized growth (S. cerevisiae deletion strains, locus YKR091W, strain srl3, stronger effect = lower value): 0.963
normalized growth (S. cerevisiae deletion strains, locus YLL001W, strain dnm1, stronger effect = lower value): 0.967
normalized growth (S. cerevisiae deletion strains, locus YLL026W, stronger effect = lower value): 0.954
normalized growth (S. cerevisiae deletion strains, locus YLL041C, strain sdh2, stronger effect = lower value): 0.954
normalized growth (S. cerevisiae deletion strains, locus YLR027C, strain aat2, stronger effect = lower value): 0.954
normalized growth (S. cerevisiae deletion strains, locus YLR039C, strain RIC1, stronger effect = lower value): 0.97
normalized growth (S. cerevisiae deletion strains, locus YLR058C, strain SHM2, stronger effect = lower value): 1
normalized growth (S. cerevisiae deletion strains, locus YLR102C, strain apc9, stronger effect = lower value): 0.995
normalized growth (S. cerevisiae deletion strains, locus YLR221C, strain rsa3, stronger effect = lower value): 0.964
normalized growth (S. cerevisiae deletion strains, locus YLR258W, strain gsy2, stronger effect = lower value): 0.93
normalized growth (S. cerevisiae deletion strains, locus YLR262C, strain YPT6 (second series), stronger effect = lower value): 0.8 (active)
normalized growth (S. cerevisiae deletion strains, locus YLR262C, strain YPT6, stronger effect = lower value): 0.969
normalized growth (S. cerevisiae deletion strains, locus YLR268W, strain sec22, stronger effect = lower value): 0.987
normalized growth (S. cerevisiae deletion strains, locus YLR320W, strain mms22, stronger effect = lower value): 0.942
normalized growth (S. cerevisiae deletion strains, locus YLR330W, strain CHS5, stronger effect = lower value): 0.985
normalized growth (S. cerevisiae deletion strains, locus YLR342W, strain FKS1 (second series), stronger effect = lower value): 1.05
normalized growth (S. cerevisiae deletion strains, locus YLR342W, strain FKS1, stronger effect = lower value): 0.93
normalized growth (S. cerevisiae deletion strains, locus YLR357W, strain rsc2, stronger effect = lower value): 0.949
normalized growth (S. cerevisiae deletion strains, locus YLR370C, strain arc18, stronger effect = lower value): 0.962
normalized growth (S. cerevisiae deletion strains, locus YLR371W, strain rom2, stronger effect = lower value): 1
normalized growth (S. cerevisiae deletion strains, locus YLR384C, strain iki3, stronger effect = lower value): 0.971
normalized growth (S. cerevisiae deletion strains, locus YLR418C, strain cdc73, stronger effect = lower value): 0.97
normalized growth (S. cerevisiae deletion strains, locus YML016C, strain PPZ1, stronger effect = lower value): 0.996
normalized growth (S. cerevisiae deletion strains, locus YML032C, strain rad52, stronger effect = lower value): 0.998
normalized growth (S. cerevisiae deletion strains, locus YML120C, strain ndi1, stronger effect = lower value): 0.965
normalized growth (S. cerevisiae deletion strains, locus YML124C, strain tub3, stronger effect = lower value): 0.991
normalized growth (S. cerevisiae deletion strains, locus YMR058W, strain fet3, stronger effect = lower value): 0.966
normalized growth (S. cerevisiae deletion strains, locus YMR078C, strain ctf18, stronger effect = lower value): 0.989
normalized growth (S. cerevisiae deletion strains, locus YMR125W, strain sto1, stronger effect = lower value): 0.961
normalized growth (S. cerevisiae deletion strains, locus YMR129W, stronger effect = lower value): 0.949
normalized growth (S. cerevisiae deletion strains, locus YMR205C, strain PFK2, stronger effect = lower value): 0.895
normalized growth (S. cerevisiae deletion strains, locus YMR223W, strain ubp8, stronger effect = lower value): 0.998
normalized growth (S. cerevisiae deletion strains, locus YMR231W, strain pep5, stronger effect = lower value): 0.973
normalized growth (S. cerevisiae deletion strains, locus YMR263W, strain SAP30, stronger effect = lower value): 1
normalized growth (S. cerevisiae deletion strains, locus YMR307W, strain GAS1, stronger effect = lower value): 1.03
normalized growth (S. cerevisiae deletion strains, locus YNL067W, strain RPL9B, stronger effect = lower value): 0.993
normalized growth (S. cerevisiae deletion strains, locus YNL071W, strain lat1, stronger effect = lower value): 0.91 (active)
normalized growth (S. cerevisiae deletion strains, locus YNL128W, strain TEP1, stronger effect = lower value): 0.989
normalized growth (S. cerevisiae deletion strains, locus YNL153C, strain GIM3, stronger effect = lower value): 0.994
normalized growth (S. cerevisiae deletion strains, locus YNL209W, strain ssb2, stronger effect = lower value): 0.983
normalized growth (S. cerevisiae deletion strains, locus YNL233W, strain BNI4, stronger effect = lower value): 0.995
normalized growth (S. cerevisiae deletion strains, locus YNL248C, strain rpa49, stronger effect = lower value): 0.966
normalized growth (S. cerevisiae deletion strains, locus YNL250W, strain rad50, stronger effect = lower value): 0.993
normalized growth (S. cerevisiae deletion strains, locus YNL271C, strain bni1, stronger effect = lower value): 0.992
normalized growth (S. cerevisiae deletion strains, locus YNL298W, strain CLA4, stronger effect = lower value): 0.997
normalized growth (S. cerevisiae deletion strains, locus YNL307C, strain MCK1, stronger effect = lower value): 0.991
normalized growth (S. cerevisiae deletion strains, locus YNL322C, strain KRE1 (second series), stronger effect = lower value): 0.958
normalized growth (S. cerevisiae deletion strains, locus YNL322C, strain KRE1, stronger effect = lower value): 1
normalized growth (S. cerevisiae deletion strains, locus YNR049C, strain mso1, stronger effect = lower value): 0.961
normalized growth (S. cerevisiae deletion strains, locus YNR052C, strain pop2, stronger effect = lower value): 0.992
normalized growth (S. cerevisiae deletion strains, locus YOL006C, strain TOP1, stronger effect = lower value): 0.981
normalized growth (S. cerevisiae deletion strains, locus YOL012C, strain htz1): 1.68
normalized growth (S. cerevisiae deletion strains, locus YOL147C, strain pex11, stronger effect = lower value): 0.996
normalized growth (S. cerevisiae deletion strains, locus YOR001W, strain rrp6, stronger effect = lower value): 0.969
normalized growth (S. cerevisiae deletion strains, locus YOR061W, strain CKA2, stronger effect = lower value): 0.985
normalized growth (S. cerevisiae deletion strains, locus YOR069W, strain VPS5, stronger effect = lower value): 1
normalized growth (S. cerevisiae deletion strains, locus YOR070C, strain gyp1, stronger effect = lower value): 0.961
normalized growth (S. cerevisiae deletion strains, locus YOR080W, strain dia2, stronger effect = lower value): 0.961
normalized growth (S. cerevisiae deletion strains, locus YOR083W, strain WHI5, stronger effect = lower value): 0.961
normalized growth (S. cerevisiae deletion strains, locus YOR106W, strain vam3, stronger effect = lower value): 0.963
normalized growth (S. cerevisiae deletion strains, locus YOR136W, strain idh2, stronger effect = lower value): 0.999
normalized growth (S. cerevisiae deletion strains, locus YOR144C, strain elg1, stronger effect = lower value): 0.982
normalized growth (S. cerevisiae deletion strains, locus YOR184W, strain ser1, stronger effect = lower value): 0.978
normalized growth (S. cerevisiae deletion strains, locus YOR265W, strain rbl2, stronger effect = lower value): 0.952
normalized growth (S. cerevisiae deletion strains, locus YOR270C, strain vph1, stronger effect = lower value): 0.963
normalized growth (S. cerevisiae deletion strains, locus YOR290C, strain snf2, stronger effect = lower value): 0.963
normalized growth (S. cerevisiae deletion strains, locus YOR316C, strain cot1, stronger effect = lower value): 0.991
normalized growth (S. cerevisiae deletion strains, locus YPL051W, strain arl3, stronger effect = lower value): 0.953
normalized growth (S. cerevisiae deletion strains, locus YPL055C, strain LGE1, stronger effect = lower value): 0.981
normalized growth (S. cerevisiae deletion strains, locus YPL078C, strain atp4, stronger effect = lower value): 0.962
normalized growth (S. cerevisiae deletion strains, locus YPL106C, strain sse1, stronger effect = lower value): 0.994
normalized growth (S. cerevisiae deletion strains, locus YPL240C, strain hsp82, stronger effect = lower value): 0.948
normalized growth (S. cerevisiae deletion strains, locus YPL241C, strain CIN2, stronger effect = lower value): 0.994
normalized growth (S. cerevisiae deletion strains, locus YPR119W, strain clb2, stronger effect = lower value): 0.99
normalized growth (S. cerevisiae deletion strains, locus YPR141C, strain kar3, stronger effect = lower value): 0.993
normalized growth (S. cerevisiae deletion strains, locus YPR163C, strain tif3, stronger effect = lower value): 0.993
normalized growth (S. cerevisiae deletion strains, locus YPR167C, strain met16, stronger effect = lower value): 0.984
normalized growth (S. cerevisiae deletion strains, strain wtn01, stronger effect = lower value): 0.99
normalized growth (S. cerevisiae strains, strain wild type, stronger effect = lower value): 0.993

From PubChem BioAssay AID1159580 (chemical genetic matrix, 2015)
